Whole data set: some 33,000 sequences, median “E-score (-0.5 to 0.5)” near -8e-05, cut for the highest 2% near 0.23. What follows is part of a selection rich in the highest values, with near analogues and random picks from the rest.
These sequences were tested against T1, Nrg2 (UniProt P38082) (assay: PBM E-score (8-mer binding enrichment) (E-score (-0.5 to 0.5)); higher = stronger / more preferred TF binding). Conditions: protein concentration: 100 nM; construct: GST-full length.
T1 sequence: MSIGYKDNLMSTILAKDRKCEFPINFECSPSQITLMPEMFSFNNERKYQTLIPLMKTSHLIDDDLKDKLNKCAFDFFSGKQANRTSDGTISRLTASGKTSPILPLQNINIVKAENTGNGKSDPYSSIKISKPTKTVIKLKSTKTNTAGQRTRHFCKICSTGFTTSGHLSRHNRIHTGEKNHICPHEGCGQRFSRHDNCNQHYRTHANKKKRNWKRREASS
Outline: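 Detection of bound protein used fluorescent anti-GST, with scans normalised by masliner. The proteins were GST-tagged yeast transcription factors applied at about 100-200 nM to universal all-10-mer Agilent arrays made double-stranded by primer extension. Each ungapped eight-base word, pooled with its reverse complement, was scored with an E-score from the Universal PBM Analysis Suite.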

Sequence | PBM E-score
ATAAATAT | 0.245
TAATAATA | 0.0963
AACTTATA | 0.145
AAATTCCA | 0.254
CTATATTA | 0.229
GTCCATGA | -0.237
TAAGAGGA | -0.0476
CTATAAAC | -0.086
TCGAACAA | 0.259
AGGGTCAA | 0.236
CAGCCTAG | 0.0198
GATTATAA | 0.207
GAGTATCA | 0.00367
CTATCGAC | -0.166
CACCCTGC | 0.191
AGAGATTA | 0.0613
AACGAAAC | 0.117
AAGGGTTA | 0.076
CAAAAAAA | 0.245
AGCCTGAT | -0.168
CGCCCGCC | 0.085
TGCATGCA | 0.233
ATTACAGA | 0.0258
CAGATGAA | 0.026
AACTGACT | -0.167

Sequence | PBM E-score
AAATAATT | 0.243
TGCGGGAA | 0.125
TGAATACA | 0.0782
CCCTGTCC | 0.0104
ATATATTA | 0.245
AAGATTCA | 0.0877
AAACAATG | 0.0814
CACGATAC | -0.129
CAAAAGGA | -0.0703
CTTACCAA | 0.069
TACCACAA | 0.0795
CCTGATAC | 0.229
ATTATACG | 0.252
ATGAATGA | 0.0659
AAAAACCA | 0.112
ACAATACA | 0.148
TAAACTAA | 0.186
AAATCAGA | 0.129
GCCTGAAA | 0.115
ATGCTCCA | 0.0544
GTCTAAAA | -0.0766
GTCCTGGA | -0.261
GCAACTAA | 0.288
ATCGCGAA | 0.268
CACCAAGA | 0.00109

Sequence | PBM E-score
GCGACAGA | 0.238
TCAACTAA | 0.0939
AACATATT | 0.0545
AAGGATTC | -0.124
ATCAATTA | 0.271
AATTAATT | -0.112
GTAACTAC | 0.0907
AAACAATA | 0.261
AGTCTTGA | -0.0377
GTCCGCGA | -0.0693
CTACTTGC | 0.141
TGGATAAA | 0.0491
GTATATAC | 0.0119
CATAATTA | 0.173
AGCGCGAC | 0.12
GACTCCCA | -0.248
CTAAACCA | -0.179
AGTTTGGG | 0.0374
AGACAATA | 0.204
TGAACAAA | 0.244
AGCGCGCT | 0.187
CTCAACCC | 0.00526
AAATTCGT | 0.235
ATGAGCTA | 0.069
AAATTGTT | 0.0684

Sequence | PBM E-score
CATGGTAC | 0.00349
ATTAATTG | 0.142
GATACAAA | 0.18
TATCCACA | 0.131
CTTCAGCC | -0.229
AGGGTTCC | 0.189
AGCATCGC | -0.0887
AATATAAT | 0.0957
GGAATAAC | 0.132
GCTCGACC | -0.0125
AGGGAATG | 0.032
CCTGAAGG | -0.0247
CGAGCTCG | 0.241
CAGGGATA | 0.286
ACGGATTG | 0.168
ACAGACAG | 0.255
ATGTCGAA | 0.147
TAACAATA | 0.132
GCGAATTA | 0.279
AAAAGCGG | -0.12
AGCGGTTG | -0.028
AAGGGCCG | -0.0822
AATCTCAA | 0.124
ATCCTGAG | 0.0135
AAGTCCGA | -0.0535

Sequence | PBM E-score
GACCCTCA | -0.116
CGAGCTCC | 0.12
ACATGGTA | -0.0687
ATCCCGCG | 0.294
TGTTTGAA | -0.00474
CATGAATC | 0.115
ATGCTTTA | -0.178
AACGGATG | -0.00493
ATATAAAT | 0.252
ACAACAGA | -0.0576
TATCCGAA | -0.0137
AACAGGGG | 0.105
AGGCGCCG | -0.0298
GAGACAGA | 0.14
AGTGGTTC | -0.0506
CATGGTCA | 0.236
GACGGATC | -0.153
AGCTATGG | -0.0356
CGTTTTTC | -0.117
CAGCAATC | 0.0368
GAAAGAAC | 0.0456
ATTAAACC | 0.199
GATCCAAA | 0.284
CAAGGTCG | 0.00137
AGGAAAAC | 0.151

Sequence | PBM E-score
AAGGGGTG | -0.00477
ACACGCGT | 0.00123
ACAGGGTG | 0.0367
ACTAGTGG | 0.123
AATTGGGC | -0.0483
ATAATCAT | 0.235
GCGGCCCA | -0.0651
AGGCATCC | -0.161
ACACTAGC | -0.00995
ATATATGC | 0.18
AAAGTTGG | 0.132
ACTCAGGG | 0.294
CATATAAA | 0.00613
TAGATACA | 0.0563
CTATCCGA | -0.04
TAACGTCA | 0.0193
GCTATATA | 0.0573
AGGCGCCC | -0.0716
GCGATACA | -0.00403
CTCTGGTA | -0.0435
TACGGATA | 0.0194
ACGCGCAG | 0.025
AGGGTCTC | 0.308
GTAAGCCA | -0.113
CAATTATC | 0.289

Sequence | PBM E-score
AAGAGCAT | -0.0179
AAGCCCTC | -0.132
GCCGACAC | -0.0613
GTAGTGGA | 0.152
CCCAGACG | -0.0304
GTGACAAC | 0.112
TATAGACA | 0.0604
ATAAATTA | 0.316
TAATATTA | 0.322
GTCGCGAA | 0.125
AGTCTTTC | -0.0294
CAAGAGAA | 0.232
CAGTATCA | -0.0774
TATACAAA | 0.148
AAAAGGGC | 0.12
AACAAGGT | 0.0681
ATACAAAC | 0.258
TCGCCGAA | -0.124
ACCATGGG | -0.0447
CTTTACTC | 0.144
GAACTGCA | 0.0913
GGTAACGA | -0.00769
